From PubChem BioAssay
phage Ecoli inh: E. coli growth loss with phage present; growth absorbance; inhibition, % at 11.9 µM; 360,000 compounds, 0.26% hits; AID 651602; in the data active means inhibition above about 11%
E coli growth-1: blocks Escherichia coli growth; OD600, 23 h; active compounds read low; OD600 absorbance (concentration not given with the values); 330,000 compounds, 0.21% hits; AID 1053175;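 active means OD600 absorbance below the run mean of sample wells minus 3.6 SD, in any replicate, cut at about 0.56 in these data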
AI-2 QS modul: modulates the Vibrio harveyi AI-2 quorum sensing system | Vibrio harveyi JMH597 AI-2 luminescence/OD600 ratio, 9 h; active compounds read low; strain lacks LuxN and CqsS sensors; 0 = neutral-control median | activity change, % at 7.5 µM | 300,000 compounds, 0.4% hits; in the data active means activity change below about -75%, passing the limit was not always enough; inconclusive means no clear call, values can overlap the other calls;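 further: luminescence divided by OD600 gain over 9 h not by final OD600 alone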
AddAB inh: less growth of phage-infected E. coli with AddAB. E. coli expressing H. pylori AddAB, absorbance growth. inhibition, % at 11.9 µM. 330,000 compounds, 0.29% hits. AID 435030; in the data active means inhibition above about 12%;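 further: 0% = vehicle wells of infected cells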
Tat transport: inhibitors of E. coli Tat protein transport. E. coli MC4100 TorA-mCherry Tat export, fluorescence. inhibition, % at 10 µM. 340,000 compounds, 0.036% hits. AID 488895;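 active means mean replicate inhibition at least 50% and at least half of replicates individually reaching 50%; inconclusive means only one of the two criteria met; inactive means neither criterion met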;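 further: exported cargo escapes ClpAP degradation while cytoplasmic cargo is degraded and loses fluorescence; 0% = median of neutral control wells and 100% = median of NaSCN control wells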
E coli growth-2: bacterial growth inhibition, counter-screen for AddAB inhibitors | E. coli V3065 growth, OD600 absorbance, 18 h | inhibition, % at 11.9 µM | 330,000 compounds, 0.27% hits | AID 449728;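 active means inhibition above the campaign's mean inhibition across all tested compounds plus 3 SD, cut at about 9.9% in these data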;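 further: uninfected addAB+ strain grown without phage in ampicillin broth; 0% = DMSO wells and 100% = ciprofloxacin 0.95 µg/ml wells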
AddAB confirm: confirmation screen: growth loss of phage-infected E. coli expressing H. pylori AddAB; E. coli V3065 expressing H. pylori AddAB, T4 phage, OD; T4 phage with gene 2 nonsense mutations; 880 compounds, 64% hits; inhibition, % at 11.9 µM; shares compounds with AddAB inh;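 active means mean inhibition above a set limit taken from the earlier primary screen, cut at about 13% in these data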;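 further: higher means less bacterial growth since AddAB block lets phage replicate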
RecBCD counter: counter-screen: growth loss of RecBCD+ E. coli with mutant T4 phage; shares compounds with AddAB inh; E. coli V66 + mutant T4 phage, OD growth; inhibition, % at 11.9 µM; 880 compounds, 73% hits;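 active means mean inhibition above the mean of solvent-only control wells plus 3 SD, cut at about 4% in these data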;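 further: optical density read after an 18 h incubation at 37 °C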
Bact viability: counter-screen: bacterial growth inhibition. shares compounds with AddAB inh. bacterial viability, absorbance (AddAB counterscreen). inhibition, % at 11.9 µM. 880 compounds, 35% hits; in the data active means inhibition above about 25%
RecBCD conf: growth loss of phage-infected V66 E. coli, RecBCD confirmation screen. 890 compounds, 45% hits. inhibition, % at 11.9 µM. E. coli V66 + T4 2- phage, growth OD. shares compounds with phage Ecoli inh;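 active means mean inhibition over triplicates exceeding the hit threshold derived in the original primary screen, cut at about 11% in these data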
Ecoli viability: inhibits E. coli viability, flagging RecBCD hits as nonselective | AID 651983 | absorbance (OD) growth | inhibition, % at 11.9 µM | 890 compounds, 29% hits | shares compounds with phage Ecoli inh; in the data active means inhibition above about 20%;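 further: E. coli strain V66 grown with compound alone and no phage infection; 0% = bacteria with DMSO vehicle only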
AddAB counter: growth loss of phage-infected AddAB E. coli, RecBCD counter-screen. 890 compounds, 45% hits. shares compounds with phage Ecoli inh. AID 651984. E. coli expressing H. pylori AddAB + T4 phage, OD growth; gene 2 mutant T4, recBCD-deleted host. inhibition, % at 11.9 µM;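 active means mean inhibition above the solvent-only control wells' mean plus 3 SD, cut at about 22% in these data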;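 further: higher means less bacterial growth from phage killing when AddAB is blocked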
* hit, by the source's call; u = inconclusive; x = no result given; ! = not active in a repeat. Compounds with a hit are over-represented: about 0.79% of the library has one in this group of screens.

SMILES | phage Ecoli inh | E coli growth-1 | AI-2 QS modul | AddAB inh | Tat transport | E coli growth-2 | AddAB confirm | RecBCD counter | Bact viability | RecBCD conf | Ecoli viability | AddAB counter
Cc1[nH]c(N=Nc2ccccc2)nc1N=Nc1ccccc1 | 12* | x | 5 | 14* | -3 | 16* | 10 | 8.2* | 16 | 3 | 4 | 20
Nc1nc(=S)c2[nH]cnc2[nH]1 | 66* | x | x | 92* | -26 | 77* | 91* | 60* | 74* | 57* | 67* | 84*
CCn1nc(C(=O)O)c(=O)c2cc3c(cc21)OCO3 | 53* | 0.058* | 15 | 96* | 28 | 98* | 99* | 98* | 101* | 90* | 99* | 99*
Fc1ccc(Nc2nnc(C(F)(F)F)s2)cc1Cl | 14* | 0.44* | 21 | 14* | -17 | 16* | 17* | 19* | 13 | 7 | 9 | 20
O=C(NCc1ccccc1)C1CCN(S(=O)(=O)c2cccc3cccnc23)CC1 | 2 | 0.74 | x | 1 | -1 | -2 | x | x | x | x | x | x
CCOc1cc(C=NNc2nc3ccccc3[nH]2)cc(Br)c1OCC(=O)N(C)C | x | 0.7 | x | x | x | x | x | x | x | x | x | x
CCC(=O)c1cn(CC(=O)Nc2ccc(OC)cc2)c2ccccc12 | 11* | x | x | 13* | -10 | 14* | 12 | 11* | 9 | 3 | 6 | 5
Cc1cc(C(=O)NNC(=O)c2cccc(C(F)(F)F)c2)no1 | 4 | 0.69 | 14 | 1 | 7 | -1 | x | x | x | x | x | x
CCCNC(=O)c1ccc2c(=O)c(O)c(-c3cccc(Br)c3)[nH]c2c1 | 20* | 0.66 | -2 | 15* | 13 | 13* | 14* | 13* | 15 | 12* | 13 | 16
Nc1nc(N)c2c(ccc3nccc32)[nH]1 | 96* | x | 9 | 93* | 11 | 95* | 97* | 91* | 102* | 101* | 103* | 102*
CCCCCOc1ccc(CSC(=N)N)cc1[N+](=O)[O-] | 13* | 0.53* | 28 | 13* | -21 | 13* | 15* | 9.7* | 12 | 2 | 4 | 14
c1cnc2c(c1)ccc1cccnc12 | 12* | 0.33* | 3 | 12*! | -1 | 12*! | 13* | 20* | 7 | 10 | 10 | 6
O=C(Cn1c(CO)nc2ccccc21)Nc1ccc2c(c1)OCCCO2 | 12* | 0.69 | x | 12* | -5 | 14* | 9 | 12* | 10 | 5 | 8 | 4
Cc1cccc[n+]1CCCCCCCCCC[n+]1ccccc1C | 4 | 0.61 | 9 | 1 | 10 | 1 | x | x | x | x | x | x
COc1ccc(C=NNC(=O)c2c(C)nc3ccc(Br)cn23)cc1OC | x | 0.67 | x | x | x | x | x | x | x | x | x | x
Cc1ccc(CN2CCN(CC(=O)NN=Cc3ccccc3F)CC2)cc1 | x | 0.62 | x | x | x | x | x | x | x | x | x | x
COc1ccc(C=Nn2cnc3c([nH]c4ccc(C)cc43)c2=O)cc1CN1CCCC1 | x | 0.65 | x | x | x | x | x | x | x | x | x | x
NC(=O)N/N=C/c1ccc([N+](=O)[O-])o1 | 63* | x | x | 101* | -2 | 101* | 98* | 40* | 98* | 34* | 57* | 103*
CCC(C)Sc1ccc(C2C3C(=O)N(C)C(=O)C3[C@]3(C(=O)OC)CCCN23)cc1 (some centres not stated) | x | 0.66 | x | x | x | x | x | x | x | x | x | x
Oc1c(N=Nc2ccccn2)ccc2ccccc12 | 18* | 0.75 | 32 | 20* | 2 | 18* | 21* | 17* | 18 | 12* | 13 | 26*
CC(=O)Nc1ccc(C(=O)OCC(=O)c2ccc(F)cc2)cc1 | 5 | 0.65 | 4 | 2 | 0 | 1 | x | x | x | x | x | x
CN(C)C=C(C(=O)c1ccccc1)n1cncn1 | x | 0.71 | x | x | x | x | x | x | x | x | x | x
Oc1ccc(N=Nc2ccc3c(c2)OCCO3)c2ncccc12 | 11* | 0.71 | 48 | 13* | -6 | 9 | 13* | 9.6* | 9 | 9 | 10 | 14
Cc1ccc(C=NNC(=O)c2ccoc2C)o1 | x | 0.68 | x | x | x | x | x | x | x | x | x | x
CN1CCN(C2Cc3ccc(F)cc3Sc3cc(F)c(Cl)cc32)CC1 (configuration not stated) | 0 | x | 40 | 3 | 6 | -3 | x | x | x | x | x | x
SMILES | phage Ecoli inh | E coli growth-1 | AI-2 QS modul | AddAB inh | Tat transport | E coli growth-2 | AddAB confirm | RecBCD counter | Bact viability | RecBCD conf | Ecoli viability | AddAB counter
Cc1ccc(CC2SC(=Nc3ccccn3)NC2=O)cc1 (configuration not stated) | x | 0.69 | x | x | x | x | x | x | x | x | x | x
CCN(CC)c1ccc(/C=N/NC(=O)c2cccc(S(=O)(=O)Nc3ccccc3OC)c2)c(O)c1 | 28* | x | -8 | 32* | -4 | 33* | 21* | 26* | 19 | 19* | 24* | 28*
O=C(Nc1cccc2ncccc12)c1ccc(-c2ccc(Br)cc2)o1 | 1 | 0.74 | 11 | -2 | 15 | -1 | x | x | x | x | x | x
COC(=O)N/N=C/c1ccc([N+](=O)[O-])o1 | 19* | x | u | 97* | 2 | 79* | 99* | 21* | 67* | 13* | 18 | 103*
O=C1CCC(=O)N(O)CCCCCNC(=O)CCC(=O)N(O)CCCCNC(=O)CCC(=O)N(O)CCCCCN1 | 22* | 0.67 | -56 | 31* | -5 | 28* | 26* | 23* | 13 | 16* | 20* | 21
N#Cc1nccnc1S(=O)(=O)c1cccs1 | 18* | 0.49* | -132* | 19* | x | 13* | 64* | 17* | 16 | 17* | 16 | 33*
NC(=S)Cc1ccc(Cl)cc1Cl | 5 | 0.65 | 14 | 1 | -4 | 3 | x | x | x | x | x | x
CCc1nnc(NS(=O)(=O)c2ccc(N=CC3=C(O)CC(C)(C)CC3=O)cc2)s1 | 14* | 0.69 | u | 17* | -4 | 11* | 11 | 5.9* | 16 | 8 | 4 | 21*
c1ccc(-c2cc(CSc3nc4ccccc4[nH]3)on2)cc1 | 18* | 0.7 | -28 | 24* | -50 | 26* | 23* | 17* | 14 | 12* | 15 | 17
O=C(CSc1ccc(-c2cccnc2)nn1)c1ccc([N+](=O)[O-])cc1 | 3 | 0.64 | 55 | 1 | -4 | 0 | x | x | x | x | x | x
O=[N+]([O-])c1ccc(/C=[N+](\[O-])CCO)o1 | 97* | x | -70 | 99* | 14 | 99* | 98* | 99* | 99* | 105* | 107* | 105*
